SMILES strings stand for the structures.

The results in this text go back to ChEMBL document CHEMBL2218924, “A broad activity screen in support of a chemogenomic map for kinase signalling research and drug discovery” (Biochem J, 2013).

Assay [1] addresses MAP kinase-interacting serine/threonine-protein kinase 2 (Homo sapiens) (UniProt Q9HBH9). The following applies: at 1 µM.
Assay [2] has the same target. Particulars: at 10 µM.
Assay [3] concerns the target T1, Muscle, skeletal receptor tyrosine-protein kinase (Homo sapiens) (UniProt O15146).
T1 sequence (whole entry): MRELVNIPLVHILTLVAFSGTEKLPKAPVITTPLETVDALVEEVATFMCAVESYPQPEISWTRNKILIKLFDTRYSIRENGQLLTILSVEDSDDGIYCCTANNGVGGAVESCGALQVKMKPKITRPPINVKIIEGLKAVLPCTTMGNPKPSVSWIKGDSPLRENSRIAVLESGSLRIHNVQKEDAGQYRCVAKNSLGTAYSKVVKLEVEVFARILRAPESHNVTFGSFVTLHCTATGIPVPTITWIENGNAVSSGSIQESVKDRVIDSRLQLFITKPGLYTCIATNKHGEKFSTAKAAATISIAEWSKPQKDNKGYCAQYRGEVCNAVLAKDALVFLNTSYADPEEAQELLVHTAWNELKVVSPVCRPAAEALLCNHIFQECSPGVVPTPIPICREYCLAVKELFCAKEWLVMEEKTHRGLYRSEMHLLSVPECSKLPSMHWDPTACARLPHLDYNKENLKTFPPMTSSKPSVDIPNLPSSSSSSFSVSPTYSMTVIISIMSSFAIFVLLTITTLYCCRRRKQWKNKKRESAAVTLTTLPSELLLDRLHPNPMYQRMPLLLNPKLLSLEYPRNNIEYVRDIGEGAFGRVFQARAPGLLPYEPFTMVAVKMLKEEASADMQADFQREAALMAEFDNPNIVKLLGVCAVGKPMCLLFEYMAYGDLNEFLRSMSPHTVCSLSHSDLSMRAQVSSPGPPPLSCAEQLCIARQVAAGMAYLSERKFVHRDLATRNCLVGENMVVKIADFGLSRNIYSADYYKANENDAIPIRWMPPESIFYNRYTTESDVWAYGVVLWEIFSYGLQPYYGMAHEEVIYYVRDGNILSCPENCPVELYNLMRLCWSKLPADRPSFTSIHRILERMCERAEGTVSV
The following applies: at 1 µM.

Assay [4] addresses T1, Muscle, skeletal receptor tyrosine-protein kinase (Homo sapiens). Particulars: at 10 µM.
Assay [5] addresses T2, Serine/threonine-protein kinase Nek11 (Homo sapiens) (UniProt Q8NG66).
T2 sequence (whole entry): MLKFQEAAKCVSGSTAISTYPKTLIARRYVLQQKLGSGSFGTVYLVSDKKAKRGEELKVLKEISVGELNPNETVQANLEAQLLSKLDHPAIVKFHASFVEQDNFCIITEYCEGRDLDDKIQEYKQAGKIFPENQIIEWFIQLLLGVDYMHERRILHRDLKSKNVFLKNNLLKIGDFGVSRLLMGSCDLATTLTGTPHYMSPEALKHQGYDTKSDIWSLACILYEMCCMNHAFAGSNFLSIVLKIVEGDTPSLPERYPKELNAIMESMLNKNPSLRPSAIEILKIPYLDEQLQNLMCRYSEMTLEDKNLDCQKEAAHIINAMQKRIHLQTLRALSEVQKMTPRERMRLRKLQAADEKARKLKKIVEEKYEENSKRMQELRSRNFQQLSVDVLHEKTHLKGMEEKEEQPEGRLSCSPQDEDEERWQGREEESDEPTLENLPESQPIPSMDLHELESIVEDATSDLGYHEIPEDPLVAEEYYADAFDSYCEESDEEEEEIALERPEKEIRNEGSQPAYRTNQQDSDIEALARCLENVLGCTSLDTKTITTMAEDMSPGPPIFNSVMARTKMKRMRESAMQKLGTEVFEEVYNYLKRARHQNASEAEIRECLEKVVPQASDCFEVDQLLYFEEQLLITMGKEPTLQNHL
Particulars: at 1 µM.

For assay [6], the target named is T2, Serine/threonine-protein kinase Nek11 (Homo sapiens). The following applies: at 10 µM.
Assay [7] has as its target T3, Serine/threonine-protein kinase Nek2 (Homo sapiens) (UniProt P51955).
T3 sequence (whole entry): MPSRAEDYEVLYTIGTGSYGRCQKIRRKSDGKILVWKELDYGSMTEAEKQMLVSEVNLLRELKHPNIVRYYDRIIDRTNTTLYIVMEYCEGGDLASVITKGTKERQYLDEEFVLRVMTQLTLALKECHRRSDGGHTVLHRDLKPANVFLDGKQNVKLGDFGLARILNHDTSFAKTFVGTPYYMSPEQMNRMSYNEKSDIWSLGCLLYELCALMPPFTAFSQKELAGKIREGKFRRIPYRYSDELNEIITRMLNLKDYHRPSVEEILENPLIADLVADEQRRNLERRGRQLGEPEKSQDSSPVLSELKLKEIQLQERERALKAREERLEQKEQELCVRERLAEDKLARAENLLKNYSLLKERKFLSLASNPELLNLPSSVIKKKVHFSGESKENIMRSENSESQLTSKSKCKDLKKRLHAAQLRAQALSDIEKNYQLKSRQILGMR
The following applies: at 1 µM.

For assay [8], the target named is T3, Serine/threonine-protein kinase Nek2 (Homo sapiens). The following applies: at 10 µM.
Assay [9] concerns the target T4, Serine/threonine-protein kinase Nek3 (Homo sapiens) (UniProt P51956).
T4 sequence (whole entry): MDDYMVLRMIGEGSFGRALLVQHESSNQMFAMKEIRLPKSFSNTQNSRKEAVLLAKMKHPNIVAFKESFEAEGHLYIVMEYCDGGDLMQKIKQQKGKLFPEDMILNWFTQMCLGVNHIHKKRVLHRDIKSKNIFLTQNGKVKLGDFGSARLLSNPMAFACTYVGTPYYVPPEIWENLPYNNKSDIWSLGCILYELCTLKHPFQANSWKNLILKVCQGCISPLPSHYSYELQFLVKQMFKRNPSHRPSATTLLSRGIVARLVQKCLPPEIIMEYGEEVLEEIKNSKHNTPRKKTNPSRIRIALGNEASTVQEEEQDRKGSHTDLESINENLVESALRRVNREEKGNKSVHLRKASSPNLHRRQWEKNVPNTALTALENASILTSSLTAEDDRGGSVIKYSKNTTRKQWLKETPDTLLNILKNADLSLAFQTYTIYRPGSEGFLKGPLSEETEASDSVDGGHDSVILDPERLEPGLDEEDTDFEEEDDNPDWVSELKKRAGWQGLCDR
The following applies: at 10 µM.

Assay [10] deals with Serine/threonine-protein kinase tousled-like 2 (Homo sapiens) (UniProt Q86UE8). The following applies: at 1 µM.
Chain of Serine/threonine-protein kinase tousled-like 2 (Homo sapiens) (Q86UE8 whole entry, looked up): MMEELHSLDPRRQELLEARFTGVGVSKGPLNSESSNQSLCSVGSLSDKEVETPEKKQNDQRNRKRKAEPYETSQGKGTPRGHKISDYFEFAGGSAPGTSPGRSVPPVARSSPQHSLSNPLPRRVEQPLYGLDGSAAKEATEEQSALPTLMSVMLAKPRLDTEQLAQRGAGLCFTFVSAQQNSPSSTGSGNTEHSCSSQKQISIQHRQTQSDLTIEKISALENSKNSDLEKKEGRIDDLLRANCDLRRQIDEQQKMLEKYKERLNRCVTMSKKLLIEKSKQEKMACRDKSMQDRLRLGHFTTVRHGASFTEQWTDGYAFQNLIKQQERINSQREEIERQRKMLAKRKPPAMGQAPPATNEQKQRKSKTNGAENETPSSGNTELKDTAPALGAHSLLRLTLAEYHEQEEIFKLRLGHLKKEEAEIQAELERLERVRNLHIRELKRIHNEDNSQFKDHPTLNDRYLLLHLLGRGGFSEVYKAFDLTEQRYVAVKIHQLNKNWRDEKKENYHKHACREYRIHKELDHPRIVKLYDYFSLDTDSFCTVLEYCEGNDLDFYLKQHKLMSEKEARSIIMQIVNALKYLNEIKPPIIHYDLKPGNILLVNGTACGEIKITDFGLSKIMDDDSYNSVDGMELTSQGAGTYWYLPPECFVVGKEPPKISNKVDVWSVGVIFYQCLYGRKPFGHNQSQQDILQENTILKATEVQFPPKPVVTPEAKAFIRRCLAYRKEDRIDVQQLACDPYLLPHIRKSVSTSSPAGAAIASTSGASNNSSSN
The target is the same in assay [11]. Particulars: at 10 µM.
Assay [12] addresses T5, Testis-specific serine/threonine-protein kinase 1 (Homo sapiens) (UniProt Q9BXA7).
T5 sequence (whole entry): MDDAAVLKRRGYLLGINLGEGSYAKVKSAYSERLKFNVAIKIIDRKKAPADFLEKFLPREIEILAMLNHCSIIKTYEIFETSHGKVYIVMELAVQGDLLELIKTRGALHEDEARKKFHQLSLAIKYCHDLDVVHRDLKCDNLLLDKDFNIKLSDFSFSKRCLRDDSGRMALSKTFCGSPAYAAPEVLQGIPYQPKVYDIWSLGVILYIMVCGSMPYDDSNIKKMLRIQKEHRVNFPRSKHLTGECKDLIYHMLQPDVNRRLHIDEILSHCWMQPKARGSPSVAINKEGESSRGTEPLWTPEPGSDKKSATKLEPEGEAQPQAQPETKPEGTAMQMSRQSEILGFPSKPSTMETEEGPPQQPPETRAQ
The following applies: at 1 µM.

In assay [13] the target is T6, Tyrosine-protein kinase Mer (Homo sapiens) (UniProt Q12866).
T6 sequence (whole entry): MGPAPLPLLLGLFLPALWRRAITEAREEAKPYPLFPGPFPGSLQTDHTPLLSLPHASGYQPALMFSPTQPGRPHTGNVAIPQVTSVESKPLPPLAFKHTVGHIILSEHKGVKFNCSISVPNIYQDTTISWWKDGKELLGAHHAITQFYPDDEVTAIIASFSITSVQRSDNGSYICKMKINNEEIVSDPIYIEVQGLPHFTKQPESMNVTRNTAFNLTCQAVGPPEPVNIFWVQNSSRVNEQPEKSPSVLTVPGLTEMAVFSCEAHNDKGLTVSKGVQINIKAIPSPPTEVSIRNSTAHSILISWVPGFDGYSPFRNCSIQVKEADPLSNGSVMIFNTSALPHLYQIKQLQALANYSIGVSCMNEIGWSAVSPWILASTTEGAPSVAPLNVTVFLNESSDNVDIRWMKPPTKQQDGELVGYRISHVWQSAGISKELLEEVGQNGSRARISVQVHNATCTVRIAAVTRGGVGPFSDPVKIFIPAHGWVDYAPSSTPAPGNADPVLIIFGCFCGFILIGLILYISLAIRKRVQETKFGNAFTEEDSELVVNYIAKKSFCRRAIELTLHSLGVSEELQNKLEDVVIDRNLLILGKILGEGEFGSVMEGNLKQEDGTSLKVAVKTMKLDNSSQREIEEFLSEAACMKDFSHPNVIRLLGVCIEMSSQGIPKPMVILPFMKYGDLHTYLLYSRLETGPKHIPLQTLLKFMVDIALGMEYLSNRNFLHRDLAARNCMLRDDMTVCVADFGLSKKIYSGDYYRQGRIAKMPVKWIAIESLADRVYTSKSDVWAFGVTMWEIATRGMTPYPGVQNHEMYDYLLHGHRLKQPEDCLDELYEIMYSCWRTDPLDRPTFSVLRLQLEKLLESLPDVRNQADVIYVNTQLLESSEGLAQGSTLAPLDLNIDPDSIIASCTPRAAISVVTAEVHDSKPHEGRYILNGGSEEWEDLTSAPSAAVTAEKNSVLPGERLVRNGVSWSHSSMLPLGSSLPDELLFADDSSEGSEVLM
The following applies: at 1 µM.

Assay [14] deals with T6, Tyrosine-protein kinase Mer (Homo sapiens). The following applies: at 10 µM.
In assay [15] the target is T5, Testis-specific serine/threonine-protein kinase 1 (Homo sapiens). The following applies: at 10 µM.
For assay [16], the target named is Hepatocyte growth factor receptor (Homo sapiens) (UniProt P08581). Particulars: at 1 µM.
Chain of Hepatocyte growth factor receptor (Homo sapiens) (P08581 whole entry): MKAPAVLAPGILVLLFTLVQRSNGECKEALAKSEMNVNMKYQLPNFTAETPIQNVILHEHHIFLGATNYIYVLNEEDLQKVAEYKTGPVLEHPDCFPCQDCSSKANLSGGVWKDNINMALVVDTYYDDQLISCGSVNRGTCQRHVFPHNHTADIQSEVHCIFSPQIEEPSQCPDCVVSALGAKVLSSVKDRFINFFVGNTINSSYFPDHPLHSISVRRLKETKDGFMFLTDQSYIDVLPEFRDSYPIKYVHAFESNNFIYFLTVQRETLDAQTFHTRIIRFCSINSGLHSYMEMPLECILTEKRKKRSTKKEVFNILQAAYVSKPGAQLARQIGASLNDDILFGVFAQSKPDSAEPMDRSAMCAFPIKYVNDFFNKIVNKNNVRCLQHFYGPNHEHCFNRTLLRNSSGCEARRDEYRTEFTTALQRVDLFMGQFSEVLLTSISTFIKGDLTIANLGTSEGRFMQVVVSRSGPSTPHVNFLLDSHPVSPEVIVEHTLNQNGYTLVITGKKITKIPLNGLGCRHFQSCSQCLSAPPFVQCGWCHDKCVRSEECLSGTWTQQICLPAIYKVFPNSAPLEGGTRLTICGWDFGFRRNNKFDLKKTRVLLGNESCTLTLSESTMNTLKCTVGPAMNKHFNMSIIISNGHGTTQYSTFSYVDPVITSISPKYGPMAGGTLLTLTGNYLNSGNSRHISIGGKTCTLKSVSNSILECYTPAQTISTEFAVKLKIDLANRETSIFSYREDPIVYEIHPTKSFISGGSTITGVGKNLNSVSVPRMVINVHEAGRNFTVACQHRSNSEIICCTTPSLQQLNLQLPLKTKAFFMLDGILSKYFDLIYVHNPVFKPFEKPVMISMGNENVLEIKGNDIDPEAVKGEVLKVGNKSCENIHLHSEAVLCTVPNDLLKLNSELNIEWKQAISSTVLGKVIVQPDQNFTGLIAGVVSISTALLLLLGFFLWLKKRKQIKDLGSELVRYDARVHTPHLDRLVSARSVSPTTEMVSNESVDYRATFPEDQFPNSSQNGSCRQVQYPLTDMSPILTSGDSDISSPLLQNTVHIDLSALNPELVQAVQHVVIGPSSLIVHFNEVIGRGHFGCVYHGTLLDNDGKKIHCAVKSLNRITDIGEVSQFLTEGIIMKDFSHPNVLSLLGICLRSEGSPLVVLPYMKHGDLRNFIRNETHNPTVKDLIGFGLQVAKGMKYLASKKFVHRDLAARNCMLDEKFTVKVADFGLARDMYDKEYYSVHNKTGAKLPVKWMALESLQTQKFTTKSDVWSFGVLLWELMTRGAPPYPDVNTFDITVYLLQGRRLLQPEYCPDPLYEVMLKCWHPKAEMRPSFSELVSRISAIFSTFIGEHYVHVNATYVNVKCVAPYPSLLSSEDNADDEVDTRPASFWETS
Assay [17] has the same target. The following applies: at 10 µM.
Assay [18] concerns the target T4, Serine/threonine-protein kinase Nek3 (Homo sapiens). The following applies: at 1 µM.
The target of assay [19] is T7, Testis-specific serine/threonine-protein kinase 2 (Homo sapiens) (UniProt Q96PF2).
T7 sequence (whole entry): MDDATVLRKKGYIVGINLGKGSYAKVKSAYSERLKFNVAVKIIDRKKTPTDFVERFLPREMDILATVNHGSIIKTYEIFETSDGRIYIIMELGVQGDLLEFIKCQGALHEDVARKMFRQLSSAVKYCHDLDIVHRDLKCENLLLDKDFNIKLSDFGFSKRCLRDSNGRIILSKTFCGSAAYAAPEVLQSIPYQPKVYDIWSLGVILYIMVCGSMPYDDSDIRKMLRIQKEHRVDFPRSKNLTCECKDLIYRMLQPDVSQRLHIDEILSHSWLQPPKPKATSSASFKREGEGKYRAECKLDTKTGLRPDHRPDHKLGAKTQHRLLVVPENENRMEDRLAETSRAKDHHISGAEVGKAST
The following applies: at 1 µM.

In assay [20] the target is T7, Testis-specific serine/threonine-protein kinase 2 (Homo sapiens). Particulars: at 10 µM.

Chain of MAP kinase-interacting serine/threonine-protein kinase 2 (Homo sapiens) (Q9HBH9 whole entry, looked up): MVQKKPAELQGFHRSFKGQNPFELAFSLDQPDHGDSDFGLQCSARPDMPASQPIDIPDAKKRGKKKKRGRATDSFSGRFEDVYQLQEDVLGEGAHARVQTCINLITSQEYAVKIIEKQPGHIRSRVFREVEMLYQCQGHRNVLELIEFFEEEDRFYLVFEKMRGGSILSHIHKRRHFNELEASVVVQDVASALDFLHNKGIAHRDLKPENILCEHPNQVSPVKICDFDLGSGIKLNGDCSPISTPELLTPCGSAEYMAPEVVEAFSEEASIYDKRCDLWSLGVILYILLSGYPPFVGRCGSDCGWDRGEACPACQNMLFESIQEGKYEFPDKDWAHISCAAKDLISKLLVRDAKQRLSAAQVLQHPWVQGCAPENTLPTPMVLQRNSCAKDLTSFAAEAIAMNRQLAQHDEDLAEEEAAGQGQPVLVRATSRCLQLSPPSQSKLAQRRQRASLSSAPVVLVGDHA

As a reminder, the residual activity is the signal under treatment as a percentage of the control signal. Regarding `CCc1nc(-c2ccc(OC)cc2)[nH]c1-c1ccncc1`, the residual activity amounted to 105% in assay [1]; 59% in assay [2]; 117% in assay [3]; 76% in [4]; 62% in assay [5]; 72% in assay [6]. Besides, the residual activity came out at 112% in assay [7]; 105% in [8]; 106% in assay [9]; 107% in assay [10]; 100% in [11]; 113% in [12].

Regarding `c1cc(-c2cnn3cc(-c4ccc(OCCN5CCCCC5)cc4)cnc23)ccn1`, the residual activity in assay [13] was 33%; in [14], 3%; in assay [1], 56%; in assay [2], 24%; in assay [3], 18%; in assay [4], 1%. The residual activity in assay [8] came out at 86%; in assay [11] it was 74%; in assay [12], 76%; in assay [15], 45%.

For `CC(C)[C@H](CO)Nc1nc(Nc2cccc(Cl)c2)c2ncn(C(C)C)c2n1`, the residual activity in assay [13] worked out at 26%; in assay [14] it was 0%; in assay [16], 83%; in [17], 73%; in [2], 98%; in assay [3], 48%. The residual activity in assay [4] was found to be 5%; in assay [5] it was 59%; in assay [6] it was 38%; in [7], 90%; in assay [8], 53%; in [18] it was 84%. In addition, the residual activity in [9] is 89%; in [10], 100%; in [11], 81%; in assay [12], 97%; in assay [15], 72%; in assay [19] it was 94%. Also, the residual activity in assay [20] was determined as 79%.

`Oc1ccc(-c2nc(-c3ccc(F)cc3)c(-c3ccncc3)[nH]2)cc1`: the residual activity in assay [19] was 103%.

Regarding `COc1ccc2c(c[n+](C)c3c4cc5c(cc4ccc23)OCO5)c1OC`, the residual activity stood at 94% in assay [16]; 85% in assay [17]; 82% in [2]; 95% in assay [4]; 76% in assay [7]; 68% in [8]. For the same compound, the residual activity in assay [18] came out at 110%; in assay [9] it was 60%; in assay [10] it was 95%; in assay [11], 92%.

For `Cn1c2ccccc2c2c3c(c4c5ccccc5n(CCC#N)c4c21)CNC3=O`, the residual activity in assay [19] turned out to be 64%.

For `O=[N+]([O-])/C=C/c1ccc2c(c1)OCO2`, the residual activity in [13] was 106%; in assay [14], 108%; in [16], 111%; in [17], 96%; in [1], 116%; in [2], 105%. In addition, the residual activity turned out to be 127% in assay [3]; 114% in assay [4]; 90% in assay [5]; 106% in assay [6]; 87% in assay [7]; 98% in assay [8]. For the same compound, the residual activity in assay [9] came out at 107%; in assay [10], 99%; in assay [11], 97%; in [12] it was 96%; in [15], 94%; in [19] it was 87%. Besides, in assay [20], the residual activity amounted to 74%.
